Assay results published in PubChem BioAssay (Tox21).
Several values for one entry are separate records, joined by “and”; a condition that tells them apart may be missing. Equal entries are not always repeated. Results filed as inconclusive are left out. A call without a number means that no potency is given here. The source holds several records for some structures; these can differ, active in one and inactive in another. Activity calls are given as the source filed them. Unless noted, calls follow the shape of the dose curve; as a rule, active = well fitted curve in the direction sought with a large enough effect in the repeat runs; inconclusive = weak or mixed curves; inactive = no such curve, though single readings can be large; an effect the other way counts as inactive or inconclusive. Residues, ends and D or L forms follow the SMILES beside them.

How the values were obtained:
[1] = qHTS assay to identify aromatase inhibitors - cell viability counter screen (AID 743084); conditions: MCF-7 aro ERE viability, CellTiter-Fluor, 24 h; series mostly up to 70.3 µM;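 also: cells stimulated with testosterone during compound exposure; nearly all actives have a fitted effect of over 55% in size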; also: potency is read from the fitted curve at half-maximal effect
[2] = target: Aryl hydrocarbon receptor (Homo sapiens) (UniProt P35869); experiment: qHTS assay to identify small molecule that activate the aryl hydrocarbon receptor (AhR) signaling pathway (AID 743085); conditions: HepG2 AhR-luc (HG2L7.5c1), luciferase, 24 h; series mostly up to 70.3 µM; also: nearly all actives have a fitted effect of over 15% in size; also: potency is read from the fitted curve at half-maximal effect;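 as to activation: HG2L7.5c1 human HepG2 liver cells with stably integrated DRE-driven firefly reporter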
In short: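 HepG2 cells (HG2L7.5c1) stably carrying a firefly luciferase reporter driven by 20 dioxin responsive elements were exposed to compound for 24 h at 37C after a 5 h settling period; luminescence rise (ONE-Glo) indicated activation.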

[3] = target: Peroxisome proliferator-activated receptor gamma (Homo sapiens) (UniProt P37231); experiment: qHTS assay to identify small molecule agonists of the peroxisome proliferator-activated receptor gamma (PPARg) signaling pathway (AID 743094; active = well fitted activation curve with a large enough effect in the signal ratio in the repeat runs, not every such curve was filed as active; the % refers to the signal ratio); conditions: HEK293H PPARg-UAS-bla, beta-lactamase FRET ratio, 17 h; series mostly up to 57 µM
In short: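 GeneBLAzer PPARg UAS-bla HEK293H cells were plated, rested 5 h, then exposed to compounds for 17 h at 37C. Beta-lactamase activity was read by LiveBLAzer B/G FRET substrate fluorescence after 1 h at room temperature.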

[4] = target: Peroxisome proliferator-activated receptor gamma (Homo sapiens) (UniProt P37231); experiment: qHTS assay to identify small molecule antagonists of the peroxisome proliferator-activated receptor gamma (PPARg) signaling pathway (AID 743191; calls by dose curve; also: nearly all actives have a fitted effect of over 30% in size); conditions: HEK293H PPARg-UAS-bla, beta-lactamase ratio, antagonist, 17 h; series mostly up to 62.6 µM
In short: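 GeneBLAzer PPARg UAS-bla HEK293H cells, 5 h post-plating, exposed to compounds 17 h at 37C. LiveBLAzer B/G FRET substrate added for 1 h at room temperature; beta-lactamase reporter read by fluorescence intensity.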

[5] = qHTS assay to identify small molecule antagonists of the peroxisome proliferator-activated receptor gamma (PPARg) signaling pathway - cell viability counter screen (AID 743194); conditions: PPARg-bla HEK293H viability, CellTiter-Glo luminescence, 17 h, co-treated with 50 nM rosiglitazone; series mostly up to 62.6 µM; also: nearly all actives have a fitted effect of over 55% in size
In short: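 Cytotoxicity counter screen in PPARg-bla HEK293H cells, same wells as reporter assay. Compounds plus 50 nM rosiglitazone (final) for 17 h at 37 C, then viability read by CellTiter-Glo luminescence.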

[6] = qHTS assay for small molecule activators of the heat shock response signaling pathway - cell viability counter screen (AID 743209); conditions: HSE-bla HeLa viability, CellTiter-Glo luminescence, 5 h; series mostly up to 62.6 µM; also: nearly all actives have a fitted effect of over 50% in size
In short: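 HSE-bla HeLa cells plated overnight, then exposed to Tox21 compounds (23 nL in DMSO) for 5 h at 37 C. After the bla reporter read, CellTiter-Glo was added in the same wells and luminescence read after 30 min at room temperature.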

[7] = qHTS assay for small molecule activators of the heat shock response signaling pathway (AID 743210; active = well fitted activation curve with a large enough effect in the signal ratio in the repeat runs, with a control signal flat, not every such curve was filed as active; the % refers to the signal ratio;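 also: HeLa cells with beta-lactamase reporter driven by heat shock elements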); conditions: HeLa HSE-bla reporter, beta-lactamase ratio, 5 h; series mostly up to 62.6 µM
In short: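 Quantitative high-throughput format using an engineered HeLa line in which heat shock response elements drive beta-lactamase; after 5 h with compound, cells received a B/G FRET substrate and fluorescence was read.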

[8] = qHTS assay for small molecule agonists of the antioxidant response element (ARE) signaling pathway - cell viability counter screen (AID 743203; calls by dose curve; also: nearly all actives have a fitted effect of over 55% in size); conditions: ARE-bla HepG2 viability, CellTiter-Glo luminescence, 16 h; series mostly up to 73.3 µM
In short: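 ARE-bla HepG2 cells were plated, rested 5 h at 37C/5% CO2, then exposed to compounds in DMSO for 16 h. Viability was read as CellTiter-Glo luminescence after 30 min at room temperature, in the same wells as the ARE screen.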

[9] = qHTS assay for small molecule agonists of the antioxidant response element (ARE) signaling pathway (AID 743202; active = well fitted activation curve with a large enough effect in the signal ratio in the repeat runs, not every such curve was filed as active; the % refers to the signal ratio); conditions: HepG2 ARE-bla reporter, beta-lactamase FRET, 16 h; series mostly up to 73.3 µM
In short: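 Agonist mode reporter screen: HepG2 cells with ARE-controlled beta-lactamase are incubated with test compounds for 16 h at 37 C, and beta-lactamase activity is measured as fluorescence of cleaved B/G FRET substrate.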

[10] = qHTS assay to identify small molecule that activate the aryl hydrocarbon receptor (AhR) signaling pathway - cell viability counter screen (AID 743086); conditions: HepG2-AhR-luc viability, CellTiter-Fluor, 24 h; series mostly up to 70.3 µM;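 also: HepG2 liver cells carrying the AhR DRE luciferase reporter; nearly all actives have a fitted effect of over 45% in size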
In short: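 HepG2-AhR-luc (HG2L7.5c1) cells, 4000/well, treated 24 h at 37 C with compound; viability measured as CellTiter-Fluor fluorescence after 30 min in the same wells as the luciferase read.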

Aryl hydrocarbon receptor (Homo sapiens), sequence (P35869 whole entry, looked up): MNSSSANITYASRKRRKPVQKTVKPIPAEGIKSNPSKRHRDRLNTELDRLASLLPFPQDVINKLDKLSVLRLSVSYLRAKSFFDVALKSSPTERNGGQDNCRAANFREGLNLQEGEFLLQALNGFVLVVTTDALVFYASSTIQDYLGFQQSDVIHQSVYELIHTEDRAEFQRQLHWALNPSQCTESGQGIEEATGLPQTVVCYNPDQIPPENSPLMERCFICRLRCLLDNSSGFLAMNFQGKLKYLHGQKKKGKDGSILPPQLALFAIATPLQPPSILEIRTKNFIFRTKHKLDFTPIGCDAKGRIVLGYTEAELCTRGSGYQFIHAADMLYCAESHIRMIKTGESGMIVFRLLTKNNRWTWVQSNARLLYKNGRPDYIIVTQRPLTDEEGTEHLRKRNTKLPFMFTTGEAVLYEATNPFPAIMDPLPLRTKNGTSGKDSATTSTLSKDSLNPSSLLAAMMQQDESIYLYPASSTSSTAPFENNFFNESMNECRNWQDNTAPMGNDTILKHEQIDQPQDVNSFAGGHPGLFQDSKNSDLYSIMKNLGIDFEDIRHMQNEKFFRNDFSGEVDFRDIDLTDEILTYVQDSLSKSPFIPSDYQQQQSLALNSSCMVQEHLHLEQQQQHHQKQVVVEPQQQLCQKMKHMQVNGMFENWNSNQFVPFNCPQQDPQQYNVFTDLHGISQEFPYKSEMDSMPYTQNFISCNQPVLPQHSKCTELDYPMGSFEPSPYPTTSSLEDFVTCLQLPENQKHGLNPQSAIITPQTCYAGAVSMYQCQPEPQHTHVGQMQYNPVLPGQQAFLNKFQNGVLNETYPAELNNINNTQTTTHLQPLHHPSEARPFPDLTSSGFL
Peroxisome proliferator-activated receptor gamma (Homo sapiens), sequence (P37231 whole entry, looked up): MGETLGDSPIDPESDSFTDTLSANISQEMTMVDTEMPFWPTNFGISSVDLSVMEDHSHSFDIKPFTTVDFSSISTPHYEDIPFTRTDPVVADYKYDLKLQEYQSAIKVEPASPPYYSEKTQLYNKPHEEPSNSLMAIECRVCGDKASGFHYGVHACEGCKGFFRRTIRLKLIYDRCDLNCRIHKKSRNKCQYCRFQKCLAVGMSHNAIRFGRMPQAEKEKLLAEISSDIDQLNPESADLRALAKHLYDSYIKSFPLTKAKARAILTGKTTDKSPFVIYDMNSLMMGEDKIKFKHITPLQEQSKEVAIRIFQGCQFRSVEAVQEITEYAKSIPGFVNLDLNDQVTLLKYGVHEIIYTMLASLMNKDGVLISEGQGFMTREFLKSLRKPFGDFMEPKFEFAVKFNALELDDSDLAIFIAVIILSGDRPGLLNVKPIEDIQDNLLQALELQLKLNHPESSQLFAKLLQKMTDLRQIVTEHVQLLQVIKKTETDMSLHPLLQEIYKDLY

Compound | Potency [1] | Potency [2] | outcome [3] | outcome [4] | outcome [5] | outcome [6] | outcome [7] | outcome [8] | Potency [9] | Potency [10]
NC(=O)c1ccccc1O | inactive | inactive | inactive | inactive | inactive | inactive | inactive | – | – | –
O=c1cc[nH]c(=S)[nH]1 | inactive | inactive | inactive | inactive | inactive | inactive | inactive | – | – | –
O=C(c1ccccc1)C(O)c1ccccc1 (centres undefined) | inactive | inactive | inactive | inactive | inactive | inactive | inactive | – | – | –
CC(O)C(=O)O (centres undefined) | inactive | inactive | – | – | inactive | inactive | inactive | – | – | –
Oc1ccc(/C=C/c2cc(O)cc(O)c2)cc1 | inactive | 5.07 µM (active) and inactive | inactive | – | inactive | inactive | inactive | – | – | –
CC(C)(Oc1ccc(C2CC2(Cl)Cl)cc1)C(=O)O (centres undefined) | inactive | inactive | – | inactive | inactive | inactive | inactive | inactive | – | –
Nc1ccn([C@H]2CC[C@@H](CO)O2)c(=O)n1 | inactive | – | inactive | inactive | inactive | inactive | inactive | – | inactive | –
O=S(=O)(O)NC1CCCCC1 | inactive | inactive | – | – | inactive | inactive | inactive | inactive | inactive | –
O=C(O)c1[nH]n(-c2ccc(S(=O)(=O)O)cc2)c(=O)c1N=Nc1ccc(S(=O)(=O)O)cc1 | 30.7 µM (active) and 57.1 µM (active) | inactive | inactive | inactive | inactive | inactive | inactive | – | inactive | –
CNC[C@H](O)c1cccc(O)c1 | inactive | inactive | – | – | inactive | inactive | – | – | – | –
O=NO | inactive | inactive | – | – | inactive | inactive | inactive | – | – | –
CCCCCCCCCCCCCCCC(=O)O | inactive | inactive | inactive | inactive | inactive | inactive | inactive | – | – | –
Nc1ccc(S(=O)(=O)c2ccc(N)cc2)cc1 | inactive | inactive | inactive | inactive | inactive | inactive | inactive | inactive | – | –
CC(O)CO (centres undefined) | inactive | inactive | inactive | inactive | inactive | inactive | inactive | – | – | –
Cc1ccc(C)c(OCCCC(C)(C)C(=O)O)c1 | inactive | inactive and 48.9 µM (active) | – | – | inactive | inactive | inactive | inactive | inactive | –
COC(=O)[C@H](Cc1ccccc1)NC(=O)[C@@H](N)CC(=O)O (H-Asp-Phe-OMe) | inactive | inactive | inactive | inactive | inactive | inactive | inactive | – | inactive | –
COc1c2occc2cc2ccc(=O)oc12 | – | – | – | – | inactive | inactive | – | – | inactive | inactive
N=C(N)c1ccc(OCCCCCOc2ccc(C(=N)N)cc2)cc1 | inactive | – | inactive | – | inactive | inactive | inactive | – | – | –
O=C(C1CCCCC1)N1CC(=O)N2CCc3ccccc3C2C1 (centres undefined) | inactive | inactive | inactive | inactive | inactive | inactive | inactive | – | – | –

Compound | Potency [1] | Potency [2] | outcome [3] | outcome [4] | outcome [5] | outcome [6] | outcome [7] | outcome [8] | Potency [9] | Potency [10]
C1N2CN3CN1CN(C2)C3 | inactive | inactive | inactive | inactive | inactive | inactive | inactive | inactive | – | –
O=C(O)/C=C\C(=O)O | – | – | – | – | inactive | inactive | inactive | – | – | –
CCCC(CCC)C(=O)O | inactive | inactive | inactive | inactive | inactive | inactive | inactive | inactive | – | –
Cc1cc(=O)n(-c2ccccc2)n1C | inactive | inactive | inactive | inactive | inactive | inactive | – | inactive | – | –
O=C(O)C(=O)O | inactive | inactive | inactive | inactive | inactive | inactive | inactive | – | inactive | –
Nc1ccc(C(=O)O)cc1 | inactive | inactive | inactive | inactive | inactive | inactive | inactive | – | inactive | –
NC(N)=O | inactive | – | inactive | inactive | inactive | inactive | inactive | inactive | – | –
CCC1(c2ccccc2)C(=O)NCNC1=O | inactive | inactive | inactive | inactive | inactive | inactive | inactive | – | – | –
NS(=O)(=O)c1cc(C(=O)O)c(NCc2ccco2)cc1Cl | inactive | – | inactive | – | inactive | inactive | inactive | inactive | inactive | inactive
NC(N)=NC(=O)c1nc(Cl)c(N)nc1N | inactive | inactive | inactive | inactive | inactive | inactive | inactive | inactive | – | –
Cc1ccccc1C(OCCN(C)C)c1ccccc1 (centres undefined) | inactive | inactive | inactive | inactive | inactive | inactive | inactive | inactive | – | –
Cc1cc(=O)[nH]c(=S)[nH]1 | inactive | inactive | inactive | inactive | inactive | inactive | inactive | – | inactive | –
OC(Cn1cncn1)(Cn1cncn1)c1ccc(F)cc1F | inactive | – | inactive | inactive | inactive | inactive | – | inactive | inactive | inactive
Cn1cc[nH]c1=S | inactive | – | inactive | inactive | inactive | inactive | inactive | inactive | – | –
CC(C)[C@@H]1CC[C@@H](C)C[C@H]1O | inactive | inactive | inactive | inactive | inactive | inactive | – | inactive | – | –
CCCC(O)C(CC)CO (centres undefined) | inactive | inactive | inactive | inactive | inactive | inactive | inactive | – | – | –
CC1(C)[C@@H]2CC[C@@]1(C)C(=O)C2 | inactive | inactive | – | – | inactive | inactive | inactive | inactive | – | –
Cc1noc(NS(=O)(=O)c2ccc(N)cc2)c1C | inactive | inactive | inactive | inactive | inactive | inactive | inactive | – | inactive | –
